Assay results taken from PubChem BioAssay (NCI).
The panel holds about 79,000 compounds, 15% with a hit somewhere; the sample as a whole holds those more often. Unmarked numbers belong to inactive results. The source made the active and inactive calls. No stated cut-off is given here; in the data, active means growth inhibition above about 70%; inactive means the rest.

What was measured:
[1] = NCI Yeast Anticancer Drug Screen. Data for the rad50 strain (AID 155);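 further: 0% = growth of vehicle-only cultures of the same strain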; details: S. cerevisiae rad50 strain growth inhibition; at 50.0 µM; hits give high values
Method in brief: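 Genetically altered yeast (DNA repair pathway); compound treatment; growth inhibition vs vehicle ctrl.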

[2] = NCI Yeast Anticancer Drug Screen. Data for the mec2-1 strain (AID 157); details: S. cerevisiae mec2-1 strain, at 50.0 µM, hits give high values
Method in brief: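 Growth inhibition is read against vehicle-treated controls after compound exposure of the mec2-1 yeast strain, which is defective in DNA damage repair or cell cycle control.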

[3] = NCI Yeast Anticancer Drug Screen. Data for the sgs1 mgt1 strain (AID 161);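 further: 0% = growth of cultures given vehicle only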; details: S. cerevisiae sgs1 mgt1 strain, at 50.0 µM, hits give high values
Method in brief: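 Compounds are added to genetically altered yeast, and growth is compared with cultures given vehicle alone to give percent inhibition.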

[4] = NCI Yeast Anticancer Drug Screen. Data for the cln2 rad14 strain (AID 165);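 further: 0% = growth equal to vehicle treated cultures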; details: S. cerevisiae cln2 rad14 strain, at 50.0 µM, hits give high values
Method in brief: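 Growth inhibition, relative to vehicle-treated controls, is the read-out. The test organism is a yeast strain with defined genetic alterations, cln2 rad14.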

[5] = NCI Yeast Anticancer Drug Screen. Data for the bub3 strain (AID 167); details: S. cerevisiae bub3 mutant strain, at 50.0 µM, hits give high values
Method in brief: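 Yeast carrying a defined mutation is treated with each compound, and growth is compared with that of vehicle-exposed cells to give inhibition.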

[6] = NCI Yeast Anticancer Drug Screen. Data for the mlh1 rad18 strain (AID 175); details: S. cerevisiae mlh1 rad18 strain growth inhibition; at 50.0 µM; hits give high values
Method in brief: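 Cells of a genetically altered yeast strain, deficient in DNA damage repair, were treated with compound. Their growth was then compared with that of vehicle-treated cultures to give inhibition.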

Structure (SMILES)	growth inhibition [1]	growth inhibition [2]	growth inhibition [3]	growth inhibition [4]	growth inhibition [5]	growth inhibition [6]
O=c1[nH]cnc2nc(-c3cccc([N+](=O)[O-])c3)[nH]c12	-1%	30.9%	12.9%	-13.8%	5.4%	24.9%
O=C(Nc1nc2ncn(CC(COc3ccccc3)OC(=O)c3ccccc3)c2c(=O)[nH]1)c1ccccc1 (stereo not given)	-9.85%	9.55%	6.5%	15.2%	12.2%	-6.65%
CCOC(=O)C1CCC(=O)N1Cc1c[nH]c2ccccc12 (stereo not given)	3.2%	-12.7%	-5.1%	1%	21.4%	-14.7%
N/N=C(\N)N(Cc1ccccc1)c1ccccc1	10.3%	25.7%	2.85%	-11.6%	-2.6%	4.75%
Cc1nc(Nc2ccccc2)c(C#N)c(=O)[nH]1	-19.6%	-16.4%	-15.6%	-10.1%	-2.95%	-7.05%
CCOC(=O)Cc1cc(C)c2ccccc2n1	-7.75%	-5.65%	4.3%	-19.6%	-9.4%	7.45%
O=S(=O)([N-]c1nc2ccccc2nc1-[n+]1ccccc1)c1ccccc1	14%	-0.2%	14.7%	-7.25%	-2.2%	-22.6%
Cc1cccc2c3c(ccc12)C(=O)OC3=O	-0.3%	-2.85%	4.1%	-22.3%	-6.5%	4.25%
COC(=O)c1s/c(=N\C(=S)N(C)C)n(-c2ccc(Cl)cc2)c1C(=O)OC	-0.4%	2.25%	-4.1%	-40.1%	-21.9%	-3.2%
NC(=O)NC(=O)Cc1ccc([N+](=O)[O-])cc1	5.1%	0.1%	5.1%	-5.15%	6.25%	-0.35%
Cc1sc2nc3n(c(=O)c2c1C)N=CN(c1ccc(F)cc1)C3	0.85%	-0.45%	8.85%	-17.1%	-7.5%	-32.6%
C=C1C(=O)OC(CCCCCCCCCCCCCC(C)=O)[C@H]1C(=O)O (stereo not given in full)	10.2%	-9.75%	22.1%	4.85%	-10.9%	9.8%
CN(C)CCNC(=O)c1cccc2c1Oc1cccc([N+](=O)[O-])c1O2	-12.7%	-14.1%	-9.85%	14.4%	-12.1%	-34.3%
CCN(CC)c1ccc(N=C2C=C(C(=O)Nc3ccc(S(C)(=O)=O)cc3)C(=O)c3ccccc32)c(C)c1	-15.8%	-29.5%	2.55%	6.6%	-4.2%	-17.2%
CCN(CC)CCOB(c1cccc2ccccc12)c1cccc2ccccc12	39.6%	24.4%	17.1%	26.8%	-3.4%	43.8%
Cc1ccc(Cl)c(NC(=O)C(=O)C(C(=O)c2ccncc2)C2OC(=O)c3ccccc32)c1 (stereo not given)	-14.6%	-26.1%	-37.1%	6.45%	-5.85%	-17.9%
COc1cccc(Nc2nc(N)nc(N)c2N)c1	-4.2%	-35.8%	-6.3%	10.1%	-19.6%	14%
CC(=O)OCC1OC(N2C(=O)C(=O)c3cc(C)ccc32)C(OC(C)=O)C(OC(C)=O)C1OC(C)=O (stereo not given)	59.8%	10.2%	5.85%	1.7%	41%	33.4%
CC(=O)[C@@H](C)C(=O)N1C(=O)OC[C@@]12[C@@H]1CC[C@@H](C1)C2(C)C	-13.8%	-31.4%	-25.9%	-26.4%	10.8%	-32%
C=C1C(=O)C=C2C=C3C(=O)C(C)(C)C[C@]3(O)C12C (stereo not given in full)	84.3% (active)	92% (active)	89% (active)	82.5% (active)	86.2% (active)	-21.7%

Structure (SMILES)	growth inhibition [1]	growth inhibition [2]	growth inhibition [3]	growth inhibition [4]	growth inhibition [5]	growth inhibition [6]
Cc1ccc(N=C(NN(C)C)C(c2ccccc2)c2ccccc2)cc1	2.55%	-20.1%	7.95%	-18.9%	15.4%	-14.2%
OC(CC1CCCCN1)c1cc2c(Cl)cc(Cl)cc2c2cc(C(F)(F)F)ccc12 (stereo not given)	68%	50.6%	42.5%	30.1%	98.8% (active)	52%
C=CCNC(=O)CS(=O)(=O)c1ccc(C)cc1	0.1%	-10.3%	-0.35%	15.3%	3.05%	10.6%
Cc1ccc2ccccc2[n+]1CC(=O)c1ccc([N+](=O)[O-])cc1	-16.8%	-30.8%	-9.3%	9.95%	-11.2%	-12.4%
FC(F)(Br)C(F)(Cl)Br (stereo not given)	18.6%	18.8%	17.6%	17.4%	1.5%	24.7%
COC(=O)C(NC(=O)C(CC(=O)OC(C)(C)C)NC(=O)OC(C)(C)C)C(O)c1ccccc1 (stereo not given)	-35.6%	-23.9%	-22.4%	-0.75%	-27.6%	-0.85%
CCCCc1c[nH]n(C(N)=NCCSCc2nc[nH]c2C)c1=O	-7.15%	-18.4%	-9.95%	-20.2%	-2.45%	-4.75%
Oc1c(Cl)cc(Cl)cc1C1N2CCCCC2C2c3cccn3-c3ccccc3N21 (stereo not given)	22.4%	5.4%	18.3%	14.2%	21.2%	-30.6%
CCOC(=O)C1=C(Nc2ccc(Cl)cc2Cl)OC/C1=N\NS(=O)(=O)c1ccc(C)cc1	-3.95%	9.25%	1.2%	-8.6%	-2.45%	3.3%
CC1(C)CC(=O)C(/C=N/C(=S)NCCc2ccccc2)=C(O)C1	-22.8%	-53.4%	-21.3%	-2.85%	-14.8%	-7.6%
Nc1cc(Br)cc2c1-c1ccc(Br)cc1C2=O	15.1%	-10.6%	1.35%	-54.9%	5.15%	10%
C=CCCCCCCCCC(=O)Nc1cc(Cl)ccc1C	-0.25%	-5%	-10.4%	-22.9%	-10.8%	-2.7%
O=C(O)C(O)(O)C(=O)O	-2.9%	-11.2%	-12.6%	22.6%	5.8%	-4.05%
O=C1CSSCC(=O)NCCCN1	2.25%	1.15%	-5.35%	0.8%	2.55%	28.2%
Cc1cc(C(C)(C)C)cc(C)c1[N+](=O)[O-]	18.7%	-7.55%	-17.9%	8.2%	-7.1%	7.25%
CCOC(=O)c1nc2ccccc2nc1NCc1ccc(OC)c(OC)c1	0.65%	13.1%	-7.75%	19.7%	-0.05%	-11.4%
C(=C\c1ccc(-c2ccccc2)cc1)/c1ccc(-c2ccccc2)cc1	-16.2%	-19.9%	4.4%	-5.3%	-16.7%	-16.4%
COc1ccccc1/C=C1\CCC(CCN(C)C)(C2=CCCC2)C1=O (stereo not given)	-3.05%	-11.8%	-27.5%	11.1%	-17.7%	24.4%
O=C(O)C1CCCC2C(O)CCC(O)C12 (stereo not given)	-10.4%	-15.4%	-1.85%	-12.9%	-7.2%	-34.1%
CSc1ccc2c(cc1=O)[C@@H](NC(C)=O)CCc1cc(O)c(O)c(O)c1-2	7.1%	12.3%	18.1%	4.85%	17.4%	22.8%
